Reference: PubChem BioAssay AID602430 (NMMLSC, 2012)
The list shows a part of the results. Calls of active or inactive are those of the source.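 The calls were made as follows: active = repeat-averaged ratio response below 75% of DMSO, the collection mean minus 3 SD; inactive = the rest.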

Target: ATP-binding cassette sub-family B member 6 (Homo sapiens) (UniProt Q9NP58)
Test: blockers of ABCB6-driven porphyrin uptake – K562-ABCB6 cells, flow cytometry, cherry pick 1, confirmation (AID 602430);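 also: median porphyrin fluorescence at 575 nm with 488 nm excitation from mitochondria; lower ratio means less porphyrin signal so ABCB6 inhibition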
Conditions: K562-ABCB6 porphyrin accumulation, 1 h, at 10 µM, hits give low values

Chain of ATP-binding cassette sub-family B member 6 (Homo sapiens) (Q9NP58 whole entry, looked up): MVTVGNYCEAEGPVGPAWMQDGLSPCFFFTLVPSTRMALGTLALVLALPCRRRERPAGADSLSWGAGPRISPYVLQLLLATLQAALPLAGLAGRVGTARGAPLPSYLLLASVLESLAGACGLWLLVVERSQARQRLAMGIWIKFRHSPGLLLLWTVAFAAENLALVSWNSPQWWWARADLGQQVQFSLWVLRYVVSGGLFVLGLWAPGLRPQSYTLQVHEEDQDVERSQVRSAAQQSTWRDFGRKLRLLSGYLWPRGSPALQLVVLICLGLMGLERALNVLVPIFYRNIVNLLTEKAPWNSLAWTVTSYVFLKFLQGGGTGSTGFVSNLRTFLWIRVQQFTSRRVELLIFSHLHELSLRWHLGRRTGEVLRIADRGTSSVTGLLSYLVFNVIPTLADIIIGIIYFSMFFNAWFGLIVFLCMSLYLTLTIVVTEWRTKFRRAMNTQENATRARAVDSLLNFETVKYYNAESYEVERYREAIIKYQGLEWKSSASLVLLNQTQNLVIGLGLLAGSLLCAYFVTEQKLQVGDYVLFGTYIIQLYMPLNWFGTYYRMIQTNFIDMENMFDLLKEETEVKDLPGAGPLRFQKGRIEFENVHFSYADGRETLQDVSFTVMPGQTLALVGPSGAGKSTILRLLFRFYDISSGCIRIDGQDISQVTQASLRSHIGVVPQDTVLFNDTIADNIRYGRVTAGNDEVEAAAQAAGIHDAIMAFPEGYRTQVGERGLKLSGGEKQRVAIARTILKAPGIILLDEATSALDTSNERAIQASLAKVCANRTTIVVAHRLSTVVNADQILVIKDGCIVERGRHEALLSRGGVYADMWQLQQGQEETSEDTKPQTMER

Ratio response (% of DMSO), inactive:
Cc1ccc(NC(=O)N2CCC(c3nc4c(nnn4Cc4c(F)cccc4Cl)c(=O)[nH]3)CC2)cc1 98%
CCOC(=O)N1CCN(C(=O)CN(C2CCCCC2)S(C)(=O)=O)CC1 101%
O=C(Cc1cccs1)NCc1cccc(C(F)(F)F)c1 103%
CCOc1ccc(NC(=O)CC2NCCNC2=O)cc1 (stereo unspecified) 100%
CCCOC(=O)C1=C(C)NC2=C(C(=O)C(C(=O)OC)C(C)C2)C1c1ccc(N(C)C)cc1 (stereo unspecified) 100%
O=C(c1ccc(Cl)cc1)c1cnc(Nc2ccccc2)s1 102%
Cc1cccc(NC(=O)c2nc(S(=O)(=O)Cc3ccccc3)ncc2Cl)c1 90%
Cc1cc(C)cc(NC(=O)NCc2ccccn2)c1 96%
O=C(COc1ccc(-n2cnnn2)cc1)Nc1ccccc1Cl 99%
CC1(C)Cc2c(C#N)c(SCc3nc4ccccc4[nH]3)nc(N3CCOCC3)c2CO1 96%
COc1ccc(CCNC2=C(Cl)C(=O)N(Cc3ccccc3)C2=O)cc1OC 100%
Cc1ccc(SCC(=O)Nc2ncc(C)s2)cc1 103%
OCCC1CN(Cc2cnc(-c3ccccc3)s2)CCN1CCc1ccccc1 (stereo unspecified) 102%
O=C(NCCSc1ncc(-c2ccccc2)[nH]1)c1ccco1 102%
COc1cccc(N(CC(=O)N2CCc3ccccc3C2)S(C)(=O)=O)c1 100%
CCC(=O)N1CCCC1(C)C(=O)Nc1ccc2c(c1)CCN2C(C)=O (stereo unspecified) 99%
